Tat export inh: blocks Tat-dependent protein export in E. coli; inhibition, % at 10 µM; AID 488895; E. coli MC4100 TorA-mCherry Tat export, fluorescence; hit rate 0.036% among 340,000;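 active means mean replicate inhibition at least 50% and at least half of replicates individually reaching 50%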;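 further: exported cargo escapes ClpAP degradation while cytoplasmic cargo is degraded and loses fluorescence; 0% = median of neutral control wells and 100% = median of NaSCN control wells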
AddAB inh: less growth of phage-infected E. coli with AddAB | hit rate 0.29% among 330,000 | inhibition, % at 11.9 µM | E. coli expressing H. pylori AddAB, absorbance growth; in the data active means inhibition above about 12%;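 further: 0% = vehicle wells of infected cells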
phage Ecoli inh: E. coli growth loss with phage present. growth absorbance. hit rate 0.26% among 360,000. AID 651602. inhibition, % at 11.9 µM; in the data active means inhibition above about 11%
E coli growth-1: bacterial growth inhibition, counter-screen for AddAB inhibitors. E. coli V3065 growth, OD600 absorbance, 18 h. inhibition, % at 11.9 µM. AID 449728. hit rate 0.27% among 330,000;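 active means inhibition above the campaign's mean inhibition across all tested compounds plus 3 SD, cut at about 9.9% in these data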;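 further: uninfected addAB+ strain grown without phage in ampicillin broth; 0% = DMSO wells and 100% = ciprofloxacin 0.95 µg/ml wells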
E coli growth-2: blocks Escherichia coli growth. OD600 absorbance (concentration not given with the values). hit rate 0.21% among 330,000. OD600, 23 h; stronger effect = lower value;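 active means OD600 absorbance below the run mean of sample wells minus 3.6 SD, in any replicate, cut at about 0.56 in these data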
* hit, by the source's call; x = not tested or not shown. In the library only some 0.5% were active in any assay of this set; here they are far more common.

SMILES	Tat export inh	AddAB inh	phage Ecoli inh	E coli growth-1	E coli growth-2
CCOc1ccc(Nc2nc(NCC3CCCO3)c3ccccc3n2)cc1 (stereo not drawn)	-38	0	6	3	0.49*
Fc1ccc(NC(=S)Nc2ccc(F)c(Cl)c2)cc1Cl	-9	2	x	0	0.49*
CCn1cc(C(=O)N2CCN(c3cccc(C)c3C)CC2)c(=O)c2ccc(C)nc21	11	0	-1	-1	0.42*
OCC1(CO)COC(c2ccccc2)=N1	16	1	0	-1	0.63
CCCCCCCCCCn1c2c(c(=N)c3c1CCC3)CCC2	1	5	8	8	0.22*
NC(N)=NN=Cc1ccc(OCc2ccccc2Cl)cc1	x	x	x	x	0.044*
O=C(Nc1ccncc1)Nc1ccc(F)c(Cl)c1	-3	4	6	1	0.51*
COc1cc(C=NNC(=O)c2ccc(-c3ccccc3)cc2)ccc1OCC(N)=O	x	x	x	x	0.69
Oc1cc(-c2ccncc2)cc2cccnc12	-1	2	3	0	0.68
Nc1nc(SCC(=O)Nc2ncc(C(F)(F)F)cc2Cl)n[nH]1	-10	9	2	12*	0.71
NC(N)=NN=Cc1ccc(OCc2ccc(Cl)cc2)cc1	x	x	x	x	0.045*
O=C(Oc1c(CN2CCOCC2)cc(Cl)c2cccnc12)c1cccs1	3	-2	-3	-8	0.67
O=C(CCN1CCOCC1)NNC(=S)NC(=O)c1ccccc1	-15	4	-4	0	0.53*
O=C(NCc1ccccc1Cl)C1CCN(S(=O)(=O)N2CCCCCC2)CC1	2	2	2	-1	0.71
CC(=O)OCC1=C(C(=O)O)N2C(=O)C(NC(=O)C(C)Cn3nc(C)c(Cl)c3C)C2SC1 (stereo not drawn)	4	-1	2	0	0.64
Oc1c(CN2CCN(c3ccccn3)CC2)cc(Cl)c2cccnc12	3	2	x	1	0.53*
O=[N+]([O-])c1cc(C(F)(F)F)ccc1NCCNC(=S)Nc1ccc(Cl)cc1	12	9	7	10*	0.61
CC12CCC(C(=O)N(CSC(=S)N/N=C\c3ccccc3Cl)C1=O)C2(C)C (stereo not drawn)	3	4	5	11*	x
O=C(CCN1CCOCC1)NNC(=S)NC(=O)c1ccc(Br)cc1	-2	1	-3	3	0.47*
FC(F)(F)c1ccc(C2C3CN(CC4CCCCC4)C(c4ccccc4)C34CC2(c2cccnc2)C4)cc1 (stereo not drawn)	x	x	x	x	0.69
Cc1ccc(Cn2c(N)nc3ccccc32)cc1	-4	6	4	2	x
COc1ccccc1NS(=O)(=O)c1cccc(C(=O)NN=Cc2ccc([N+](=O)[O-])o2)c1	x	x	x	x	0.63
COC(=O)C1=C(C)N(CCc2cc(OC)c(OC)c(OC)c2)C(=O)NC1c1ccccc1 (stereo not drawn)	x	x	x	x	0.68
CC(=O)NNC(=S)NC(=O)c1ccccc1	-28	0	-3	1	0.4*
CCCCCCn1c2c(c(=N)c3c1CCC3)CCC2	-10	2	3	1	0.6
SMILES	Tat export inh	AddAB inh	phage Ecoli inh	E coli growth-1	E coli growth-2
CCCCCC(=O)NNC(=S)NC(C)=O	-2	-2	-8	0	0.48*
O=C(NN=Cc1ccc([N+](=O)[O-])o1)c1ccc(O)cc1	x	x	x	x	0.41*
Cc1cc(C)n(CC(=O)NC2C(=O)N3C(C(=O)O)=C(CSc4nnc(C)s4)CSC23)n1 (stereo not drawn)	22	2	5	1	0.19*
CCCCCCCCCn1c2c(c(=N)c3c1CCC3)CCC2	-11	5	x	10*	0.49*
CCCCCCCNC(=O)C1(CC2CC(c3cccc(Br)c3)=NO2)CCNCC1 (stereo not drawn)	17	0	4	2	0.048*
Oc1ccc(CN2CCN(c3ccccc3)CC2)c2cccnc12	2	3	x	2	0.62
O=C(CNc1cccc2ccccc12)NN=Cc1ccccn1	x	x	x	x	0.61
CCC(CC)=NN=Cc1c(O)n(CC)c2cc(C3=NNC(=O)CC3)ccc12	x	x	x	x	0.78
Cc1ccc(C=NNc2cn[nH]c(=O)n2)o1	x	x	x	x	0.69
C=CCC(CC(=O)NC(CO)Cc1ccccc1)C(=O)NC(COC(=O)C(CC=C)Cc1ccc(F)cc1)Cc1c[nH]c2ccccc12 (stereo not drawn)	x	x	x	x	0.75
CC(=O)c1cccc(N(CC(=O)NCCc2ccccc2)C(=O)c2csnn2)c1	-6	4	0	0	0.53*
O=C(Nc1ccc(Cc2ccncc2)cc1)c1ccc([N+](=O)[O-])o1	-4	12	9	13*	0.58
FC(F)(F)c1nnc(Nc2ccc(Cl)cc2)s1	-6	6	7	5	0.52
O=C(NC(c1ccc(Cl)cc1)c1cc(Cl)c2cccnc2c1O)c1cccnc1 (stereo not drawn)	-8	5	4	-1	x
CC1CN(C(C)CO)C(=O)c2cccc(NC(=O)C3CCCCC3)c2OC1CN(C)C(=O)Nc1ccccc1 (stereo not drawn)	x	x	x	x	0.66
CCN1C(=Cc2ccc3ccccc3[n+]2CC)C=Cc2ccccc21	x	x	x	x	0.49*
O=C(CSc1ccc(-c2cccnc2)nn1)c1ccc([N+](=O)[O-])cc1	-4	1	3	0	0.64
Oc1[nH]c2ccccc2c1N=Nc1ccccn1	7	x	1	x	x
Cc1ccc2nc(-c3ccccn3)c(Nc3ccccc3C)n2c1	-28	1	-2	1	0.5*
O=C(CCN1CCOCC1)c1ccccc1	-30	6	2	-2	0.62
COCCN1C(=O)NC(c2cccc(C(F)(F)F)c2)C(C(C)=O)C1C (stereo not drawn)	x	x	x	x	0.69
O=C(O)CN1C(=O)/C(=C\c2cc([N+](=O)[O-])ccc2OCc2ccccc2Cl)SC1=S	3	3	2	-1	0.54*
Cc1cccc(C(=O)CC(=O)c2cc(Cl)ccc2O)c1	3	-5	x	-3	0.47*
COc1ccccc1C(=O)NC(=Nc1nc2ccccc2o1)NC(=O)c1ccccc1OC	-7	14*	4	13*	0.68
O=C(Nc1ccccc1)Nc1ncc([N+](=O)[O-])s1	22	x	4	x	0.36*
COc1ccc(-c2oc(=O)c3cc(OC)c(OC)cc3c2C=Cc2cccc([N+](=O)[O-])c2)cc1	x	x	x	x	0.69
Nc1nc(Nc2cccc(F)c2)nc2ccccc12	7	2	6	1	0.47*
